# Experimental data reported in PubChem BioAssay (NCATS).
# Values without a mark were called inactive. Records with an inconclusive call do not appear. A call without a number means that no potency is given here. Calls of active or inactive are those of the source. Unless noted, calls come from the whole dose curve.
# Tests used:
# [1] = qHTS for Inhibitors of the Functional Ribonucleoprotein Complex (vRNP) of Lassa (LASV) Arenavirus: LASV Primary Screen - GLuc reporter signal (AID 1347082; calls by dose curve; tested in HEK293 reporter line; note: nearly all actives have a fitted effect of over 60% in size; note: potency is the fitted concentration of half-maximal effect; for activity change, negative = inhibition: series mostly up to about 57 µM)
# [2] = qHTS for Inhibitors of the Functional Ribonucleoprotein Complex (vRNP) of Lassa (LASV) Arenavirus: Viability assay - alamar blue signal for LASV Primary Screen (AID 1347083; calls by dose curve; tested in HEK293 reporter line; note: nearly all actives have a fitted effect of over 80% in size; note: potency is the fitted concentration of half-maximal effect; for activity change, negative = reduced viability: series mostly up to about 57 µM)
# [3] = molecular target: Nucleoprotein (Lymphocytic choriomeningitis virus (strain Armstrong)) (UniProt P09992); experiment: qHTS for Inhibitors of the Functional Ribonucleoprotein Complex (vRNP) of Lymphocytic Choriomeningitis Arenaviruses (LCMV): LCMV Primary Screen - GLuc reporter signal (AID 1347086); note: nearly all actives have a fitted effect of over 70% in size; note: potency is the fitted concentration of half-maximal effect; for activity change, negative = inhibition: series mostly up to about 57 µM
# Chain of Nucleoprotein (Lymphocytic choriomeningitis virus (strain Armstrong)) (P09992 whole entry, looked up): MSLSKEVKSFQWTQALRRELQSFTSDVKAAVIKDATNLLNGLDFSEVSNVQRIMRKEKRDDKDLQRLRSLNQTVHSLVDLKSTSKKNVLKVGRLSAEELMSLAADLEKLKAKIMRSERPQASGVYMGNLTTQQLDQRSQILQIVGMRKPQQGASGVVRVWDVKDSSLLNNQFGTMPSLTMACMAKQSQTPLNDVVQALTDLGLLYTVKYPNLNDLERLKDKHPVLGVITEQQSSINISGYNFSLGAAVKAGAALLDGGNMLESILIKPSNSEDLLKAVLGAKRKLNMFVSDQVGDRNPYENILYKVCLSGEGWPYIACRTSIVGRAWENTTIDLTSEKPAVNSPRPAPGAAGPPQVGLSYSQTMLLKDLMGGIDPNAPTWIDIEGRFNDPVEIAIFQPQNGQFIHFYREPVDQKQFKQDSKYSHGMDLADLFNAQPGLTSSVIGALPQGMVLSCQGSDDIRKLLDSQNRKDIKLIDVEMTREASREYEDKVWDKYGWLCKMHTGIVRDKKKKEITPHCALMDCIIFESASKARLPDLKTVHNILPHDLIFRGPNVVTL
# [4] = Cytotoxicity counterscreen for inhibitors of SARS-CoV-2 cell entry (AID 1645845); note: nearly all actives have a fitted effect of over 50% in size
# In short: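 Counterscreen run in the same HEK293-ACE2 line as the pseudotyped-particle entry assay, without particles. Viability after 48 h at 37 C was read as ATP luminescence, scaled between cell-containing and cell-free wells.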
# [5] = Confirmatory qHTS for VERO E6 Cytotoxicity Assay: Counterscreen for SARS-CoV-2 CPE Assay (AID 1508605); note: nearly all actives have a fitted effect of over 60% in size; note: potency is the fitted concentration of half-maximal effect
# [6] = Confirmatory qHTS for activators (rescue) of SARS-CoV-2 Cytopathic Effect (CPE) (AID 1508606); note: potency is the fitted concentration of half-maximal effect; nearly all actives have a fitted effect of over 70% in size
# [7] = Confirmatory qHTS to identify inhibitors of SARS-CoV-2 cell entry (AID 1645844); note: potency is the fitted concentration of half-maximal effect; nearly all actives have a fitted effect of over 45% in size
# In short: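 HEK293-ACE2, overnight seeding; cpd 1 h, 37C/5% CO2; + SARS-CoV-2-S MLV PP (Wuhan-Hu-1, ΔC19); 48 h; Bright-Glo luminescence. Data normalised to S PP and bald PP wells.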
# [8] = VSVG counterscreen qHTS to identify inhibitors of SARS-CoV-2 cell entry (AID 1645847); note: potency is the fitted concentration of half-maximal effect; nearly all actives have a fitted effect of over 65% in size
# In short: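 HEK293-ACE2 cells (Expi293F stably expressing human ACE2) were pretreated with compound for 1 h at 37 °C, then infected with MLV-based VSV-G pseudotyped particles for 48 h. Luciferase luminescence was normalized to VSV-G PP and bald PP wells.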
# [9] = molecular target: Alpha-galactosidase (Coffea arabica) (UniProt Q42656); experiment: Counterscreen for Glucocerebrosidase Inhibitors: qHTS Assay for Coffee Bean alpha-Galactosidase at pH 4.5 (AID 957; active = well fitted curve in the direction sought with a large enough effect; an effect the other way counts as inactive or inconclusive; note: series mostly up to about 77 µM)
# Chain of Alpha-galactosidase (Coffea arabica) (Q42656 whole entry, looked up): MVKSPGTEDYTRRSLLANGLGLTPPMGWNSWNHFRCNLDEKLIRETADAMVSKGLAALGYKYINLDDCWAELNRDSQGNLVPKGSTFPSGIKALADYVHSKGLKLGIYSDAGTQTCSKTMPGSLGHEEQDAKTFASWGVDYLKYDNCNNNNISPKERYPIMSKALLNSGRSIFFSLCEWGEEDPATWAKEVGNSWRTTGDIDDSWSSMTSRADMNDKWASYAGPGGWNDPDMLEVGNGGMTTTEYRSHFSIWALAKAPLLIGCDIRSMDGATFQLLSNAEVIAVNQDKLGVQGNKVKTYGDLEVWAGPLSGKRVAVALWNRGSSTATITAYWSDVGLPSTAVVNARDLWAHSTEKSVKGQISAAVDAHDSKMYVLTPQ
# In short: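 Quantitative HTS of compounds (0.7 nM to 77 uM) against coffee bean alpha-galactosidase at pH 4.5, measuring 4-methylumbelliferone fluorescence released from 80 uM substrate.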
# [10] = molecular target: Alpha-galactosidase (Coffea arabica) (UniProt Q42656); experiment: Counterscreen for Glucocerebrosidase Inhibitors: qHTS Assay for Coffee Bean alpha-Galactosidase at pH 5.9 (AID 998; active = well fitted curve in the direction sought with a large enough effect; an effect the other way counts as inactive or inconclusive)
# In short: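 Enzyme 2 nM + cpd (0.7 nM–77 uM titration) + 4-MU-alpha-Gal 80 uM, pH 5.9 citrate/Tween-20, RT 20 min, NaOH/glycine stop pH 10, fluor 365/440. Normalized to no-enzyme and full-activity controls; Hill-fit AC50.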
# [11] = qHTS for Inhibitors of the Functional Ribonucleoprotein Complex (vRNP) of Lymphocytic Choriomeningitis Arenaviruses (LCMV): Viability assay - alamar blue signal for LCMV Primary Screen (AID 1347085; calls by dose curve; tested in HEK293 reporter line; note: series mostly up to about 57 µM; nearly all actives have a fitted effect of over 80% in size)
smiles,measurement,setting,value
Cc1cc(OCCCS(C)(=O)=O)cc(C)c1-c1cccc(COc2ccc3c(c2)OC[C@H]3CC(=O)O)c1,Potency,[1],inactive
same,Potency,[2],inactive
same,Potency,[3],inactive
same,Potency,[4],inactive
COc1c2ccoc2c(OC[C@@H](O)C(C)(C)OC)c2oc(=O)ccc12,Potency,[1],inactive
same,Potency,[2],inactive
same,Potency,[3],inactive
COc1cc2c(cc1OC)CN(CCc1ccc(NC(=O)c3cc(OC)c(OC)cc3NC(=O)c3cnc4ccccc4c3)cc1)CC2,Potency,[1],inactive
same,Potency,[2],19.3 µM (active)
same,Potency,[3],inactive
same,Potency,[4],inactive
NC(=O)c1cccc2cn(-c3ccc([C@@H]4CCCNC4)cc3)nc12,Potency,[1],inactive
same,Potency,[2],10.9 µM (active)
same,Potency,[3],inactive
same,Potency,[5],inactive
same,Potency,[6],11.2 µM (active)
same,Potency,[7],4.29 µM (active)
same,Potency,[8],2.15 µM (active)
CCNC(=O)c1cc2c(-c3cc(OCCN4CCCC4)c(Cl)cc3Cl)nc(N)nc2s1,Potency,[1],4.85 µM (active)
same,Potency,[2],4.32 µM (active)
same,Potency,[3],1.37 µM (active)
COc1ccc(-c2cc3nccn3c(Nc3ncccc3C(N)=O)n2)cc1OC,Potency,[1],inactive
same,Potency,[2],2.17 µM (active)
same,Potency,[3],inactive
same,Potency,[4],inactive
CCCCC/C=C\C\C=C/C=C/C=C/[C@@H](O)[C@@H](O)CCCC(=O)O,"activity change, negative = inhibition",[1],-2.59% [at 0.757 µM]
same,"activity change, negative = reduced viability",[2],14.4% [at 0.757 µM]
same,"activity change, negative = inhibition",[3],-32.8% [at 0.757 µM]
C=C1C2[C@H](OC(C)=O)[C@@H]3CC(=O)[C@]4(C)OC[C@@]3(C)[C@@]4(O)[C@@H](OC(C)=O)[C@H](OC(C)=O)[C@@]2(COC(=O)c2ccccc2)[C@@H](OC(C)=O)C[C@@H]1O (stereo partly specified),Potency,[1],inactive
same,Potency,[2],inactive
same,Potency,[3],inactive
O=C1c2ccccc2C(=O)N1Cc1ccccc1,Potency,[1],inactive
same,Potency,[2],inactive
same,Potency,[3],inactive
Cc1ccc(NC(=O)Nc2cc(C(F)(F)F)ccc2F)cc1Nc1ccc2c(c1)NC(=O)C2=Cc1ccc[nH]1,Potency,[1],30.6 µM (active)
same,Potency,[2],17.2 µM (active)
same,Potency,[3],27.3 µM (active)
CCOc1ccccc1OCCNC(C)Cc1ccc(OC)c(S(N)(=O)=O)c1 (stereo unspecified),Potency,[1],inactive
same,Potency,[2],inactive
same,Potency,[3],inactive
Cc1cc(Cl)ccc1OCCCC(=O)NO,Potency,[1],inactive
same,Potency,[2],24.3 µM (active)
same,Potency,[3],inactive
same,Potency,[4],inactive
C=CCNc1c(O)cc2c(O)c1C[C@@H](C)C[C@H](OC)[C@@H](O)[C@@H](C)C=C(C)[C@H](OC(N)=O)[C@@H](OC)C=CC=C(C)C(=O)N2,Potency,[1],10.9 µM (active)
same,Potency,[2],4.85 µM (active)
same,Potency,[3],4.85 µM (active)
C=C[C@H]1CN2CC[C@@H]1C[C@@H]2[C@@H](O)c1ccnc2ccc(OC)cc12,outcome,[9],inactive
same,outcome,[10],inactive
same,Potency,[1],inactive
same,Potency,[2],inactive
same,Potency,[11],inactive
COc1ccc(-c2cc3c(C)nc(N)nc3n(C3CCC(OCCO)CC3)c2=O)cn1 (stereo unspecified),Potency,[1],0.153 µM (active)
same,Potency,[2],0.0544 µM (active)
same,Potency,[3],0.153 µM (active)
CC(C)(C)Cn1c(N)nc2ccc(-c3[nH]c(C(C)(C)C)nc3-c3ccc(F)cc3)nc21,Potency,[1],inactive
same,Potency,[2],inactive
same,Potency,[3],inactive
same,Potency,[5],11.2 µM (active)
same,Potency,[6],1.58 µM (active)
Nc1ncnc2c1ncn2[C@@H]1O[C@H](CO)C[C@@H]1O,Potency,[1],inactive
same,Potency,[2],inactive
same,Potency,[3],inactive
COc1cc(Cl)cn2c(-c3cccc(NC4CNC4)n3)cnc12,Potency,[1],inactive
same,Potency,[2],21.7 µM (active)
same,Potency,[3],inactive
